These compounds were tested on Plasmodium falciparum (assay: GSK_TCMDC: Inhibition of Plasmodium falciparum Dd2 in whole red blood cells, using parasite LDH activity as an index of growth. Test compounds present at 2uM).
Assay type: functional

SMILES | Inhibition
COc1ccc2nc3cc(Cl)ccc3c(NCCCO)c2c1 | 100%
CC(=O)c1cccc(NC(=O)NC2CCN(CCCCCNC(=O)/C=C/c3ccc(Cl)c(Cl)c3)CC2)c1 | 1%
Cc1cc(O)c(CNC2CCCCC2)cc1C.Cl | 95%
COc1ccc2oc(=O)c(C#N)c(O)c2c1 | 0%
O=C(NCCc1ccc(F)cc1)c1ccc(N2CCN(c3ccncc3)CC2)nc1.O=C(O)C(F)(F)F | 3%
CC(C)Cn1c(Sc2ccc(C#N)c([N+](=O)[O-])c2)nnc1-c1cccs1 | 32%
CCCCCCNC[C@@H](O)[C@H](Cc1ccccc1)NC(=O)c1cc(NCC)cc(N2CCCCS2(=O)=O)c1.Cl | 98%
Cc1cccc2nc(-c3ccc(-c4cccc(CN5CCN(CC6CCCN(C)C6)CC5)c4)s3)[nH]c12.O=C(O)C(F)(F)F (stereo not given) | 99%
Clc1ccccc1CNc1noc(-c2sccc2Br)n1 | 93%
Clc1ccc2c(NN=Cc3ccco3)ccnc2c1 | 96%
CC(=O)c1cccc(NC(=O)C2c3ccccc3C(=O)N(CC(C)C)C2c2cccs2)c1 (stereo not given) | 100%
O=C(NCCCCN1CCC(c2c[nH]c3ccc(-c4ccccc4)cc23)CC1)c1ccc(-c2ccccc2)cc1.O=C(O)C(=O)O | 40%
COc1cc(NC(=O)CCCCCCCCN2CCN(C)CC2)c2ncccc2c1 | 36%
OC(CNc1ccnc(Nc2ccccc2)n1)c1cccc(C(F)(F)F)c1 (stereo not given) | 61%
CC(C)n1ncc2c(C(=O)N3CCCc4ccccc43)cc(-c3ccccc3)nc21 | 82%
CNC(=O)C1Cc2c([nH]c3cc(Br)ccc23)C2(CCN(CCc3ccccc3)CC2)N1 (stereo not given) | 31%
CCOC(=O)C(C(=O)OCC)c1nc(C)ns1 | 0%
CC(C)CCNC(=O)C1Cc2c([nH]c3ccc(Br)cc23)C2(CCN(Cc3ccccc3)CC2)N1 (stereo not given) | 68%
O=C(NC1CCN(CCCOc2ccnc3cc(Cl)ccc23)C1)c1ccc(Br)cc1 (stereo not given) | 87%
COC1CCC(C(=O)Nc2ccc(-c3cccc(-c4nc5cc(C(F)(F)F)ccc5[nH]4)c3)cc2)CC1 (stereo not given) | 48%

SMILES | Inhibition
CCC(N)(C#Cc1ccc(-c2c(C)[nH]c(C)c(Br)c2=O)cc1)CC | 96%
CC1(C)N=C(N)N=C(N)N1OCc1ccc2c(c1)OCO2 | 86%
Cc1ccc(C2CC(c3cccs3)=NN2C(=O)c2ccc(Br)o2)cc1 (stereo not given) | 69%
Cc1cc(N[C@@H](Cc2ccccc2)C(=O)NC2CCCC2)nc(NCCOc2ccccc2)n1.O=C(O)C(F)(F)F | 48%
O=C(CC1SC(N2N=C(c3cccs3)CC2c2ccccc2)=NC1=O)Nc1ccc(Cl)cc1 (stereo not given) | 88%
Cc1ccccc1C(=O)NC(NC(=S)Nc1ccc([N+](=O)[O-])cc1)C(Cl)(Cl)Cl (stereo not given) | 39%
Cc1ccccc1C1CCN(C2CCC(NC(=O)/C=C/c3ccc(C(F)(F)F)cc3)CC2)CC1 (stereo not given) | 19%
CN1CCN(c2ccc3nccc(CCN4CCC(NCc5ccc6c(n5)NC(=O)CO6)CC4)c3n2)CC1.Cl | 3%
O=C(O)C(F)(F)F.c1ccc2[nH]c(-c3ccc(-c4ccc(CN5CCN(c6ccncc6)CC5)cc4)cc3)nc2c1 | 100%
CC(=O)Nc1ccc(-c2nc3ccc(-c4nc5ccc(NC(C)=O)cc5[nH]4)cc3[nH]2)cc1 | 99%
Cl.N#Cc1ccc(C2CCN(CC[C@H](N)Cc3ccc(Cl)s3)CC2)cc1 | 30%
O=[N+]([O-])c1ccc2nc(Nc3ccc(Cl)c(Cl)c3)c(Nc3ccc(Cl)c(Cl)c3)nc2c1 | 99%
Cc1nc(Nc2cc(Cl)ccc2O)nc(Nc2cc(Cl)ccc2O)c1[N+](=O)[O-] | 83%
Cc1cc(C)cc(OCC(O)CN(Cc2cc(Cl)cc(Cl)c2)C(=O)Nc2ccc(Cl)cc2)c1 (stereo not given) | 43%
CC(C)(C)c1ccc(-c2ccccc2CNC(=O)c2cccc(O)c2)cc1 | 88%
O=C(/C=C/c1ccc(Cl)c(Cl)c1)NCCCCCN1CCC(NC(=O)c2cc(Cl)ccc2F)CC1 | 32%
O=C(c1cc(-c2ccco2)n[nH]1)N1CCN(S(=O)(=O)c2ccc(Cl)cc2)CC1 | 95%
COc1ccc(Nc2ccnc3cc(-c4ccccn4)ccc23)cc1OC.Cl | 26%
Nc1nc(N)c2cc(N(Cc3ccccc3)Cc3ccccc3)ccc2n1 | 88%
O=C(Nc1ccc(N2CCN(Cc3ccccc3)CC2)cc1)c1cccs1.O=C(O)C(F)(F)F | 86%

These compounds were tested on HepG2 (assay: GSK_TCMDC: Percent inhibition of human HepG2 cell line. Test compounds present at 10uM.).
Assay type: functional

SMILES | Inhibition
COc1ccc2nc3cc(Cl)ccc3c(NCCCO)c2c1 | 32%
CC(=O)c1cccc(NC(=O)NC2CCN(CCCCCNC(=O)/C=C/c3ccc(Cl)c(Cl)c3)CC2)c1 | 7%
Cc1cc(O)c(CNC2CCCCC2)cc1C.Cl | 6%
COc1ccc2oc(=O)c(C#N)c(O)c2c1 | 0%
O=C(NCCc1ccc(F)cc1)c1ccc(N2CCN(c3ccncc3)CC2)nc1.O=C(O)C(F)(F)F | 1%
CC(C)Cn1c(Sc2ccc(C#N)c([N+](=O)[O-])c2)nnc1-c1cccs1 | 9%
CCCCCCNC[C@@H](O)[C@H](Cc1ccccc1)NC(=O)c1cc(NCC)cc(N2CCCCS2(=O)=O)c1.Cl | 5%
Cc1cccc2nc(-c3ccc(-c4cccc(CN5CCN(CC6CCCN(C)C6)CC5)c4)s3)[nH]c12.O=C(O)C(F)(F)F (stereo not given) | 47%
Clc1ccccc1CNc1noc(-c2sccc2Br)n1 | 0%
Clc1ccc2c(NN=Cc3ccco3)ccnc2c1 | 3%
CC(=O)c1cccc(NC(=O)C2c3ccccc3C(=O)N(CC(C)C)C2c2cccs2)c1 (stereo not given) | 11%
O=C(NCCCCN1CCC(c2c[nH]c3ccc(-c4ccccc4)cc23)CC1)c1ccc(-c2ccccc2)cc1.O=C(O)C(=O)O | 48%
COc1cc(NC(=O)CCCCCCCCN2CCN(C)CC2)c2ncccc2c1 | 8%
OC(CNc1ccnc(Nc2ccccc2)n1)c1cccc(C(F)(F)F)c1 (stereo not given) | 16%
CC(C)n1ncc2c(C(=O)N3CCCc4ccccc43)cc(-c3ccccc3)nc21 | 5%
CNC(=O)C1Cc2c([nH]c3cc(Br)ccc23)C2(CCN(CCc3ccccc3)CC2)N1 (stereo not given) | 10%
CCOC(=O)C(C(=O)OCC)c1nc(C)ns1 | 10%
CC(C)CCNC(=O)C1Cc2c([nH]c3ccc(Br)cc23)C2(CCN(Cc3ccccc3)CC2)N1 (stereo not given) | 100%
O=C(NC1CCN(CCCOc2ccnc3cc(Cl)ccc23)C1)c1ccc(Br)cc1 (stereo not given) | 21%
COC1CCC(C(=O)Nc2ccc(-c3cccc(-c4nc5cc(C(F)(F)F)ccc5[nH]4)c3)cc2)CC1 (stereo not given) | 69%

SMILES | Inhibition
CCC(N)(C#Cc1ccc(-c2c(C)[nH]c(C)c(Br)c2=O)cc1)CC | 0%
CC1(C)N=C(N)N=C(N)N1OCc1ccc2c(c1)OCO2 | 66%
Cc1ccc(C2CC(c3cccs3)=NN2C(=O)c2ccc(Br)o2)cc1 (stereo not given) | 11%
Cc1cc(N[C@@H](Cc2ccccc2)C(=O)NC2CCCC2)nc(NCCOc2ccccc2)n1.O=C(O)C(F)(F)F | 40%
O=C(CC1SC(N2N=C(c3cccs3)CC2c2ccccc2)=NC1=O)Nc1ccc(Cl)cc1 (stereo not given) | 18%
Cc1ccccc1C(=O)NC(NC(=S)Nc1ccc([N+](=O)[O-])cc1)C(Cl)(Cl)Cl (stereo not given) | 0%
Cc1ccccc1C1CCN(C2CCC(NC(=O)/C=C/c3ccc(C(F)(F)F)cc3)CC2)CC1 (stereo not given) | 64%
CN1CCN(c2ccc3nccc(CCN4CCC(NCc5ccc6c(n5)NC(=O)CO6)CC4)c3n2)CC1.Cl | 9%
O=C(O)C(F)(F)F.c1ccc2[nH]c(-c3ccc(-c4ccc(CN5CCN(c6ccncc6)CC5)cc4)cc3)nc2c1 | 48%
CC(=O)Nc1ccc(-c2nc3ccc(-c4nc5ccc(NC(C)=O)cc5[nH]4)cc3[nH]2)cc1 | 0%
Cl.N#Cc1ccc(C2CCN(CC[C@H](N)Cc3ccc(Cl)s3)CC2)cc1 | 31%
O=[N+]([O-])c1ccc2nc(Nc3ccc(Cl)c(Cl)c3)c(Nc3ccc(Cl)c(Cl)c3)nc2c1 | 1%
Cc1nc(Nc2cc(Cl)ccc2O)nc(Nc2cc(Cl)ccc2O)c1[N+](=O)[O-] | 0%
Cc1cc(C)cc(OCC(O)CN(Cc2cc(Cl)cc(Cl)c2)C(=O)Nc2ccc(Cl)cc2)c1 (stereo not given) | 0%
CC(C)(C)c1ccc(-c2ccccc2CNC(=O)c2cccc(O)c2)cc1 | 3%
O=C(/C=C/c1ccc(Cl)c(Cl)c1)NCCCCCN1CCC(NC(=O)c2cc(Cl)ccc2F)CC1 | 48%
O=C(c1cc(-c2ccco2)n[nH]1)N1CCN(S(=O)(=O)c2ccc(Cl)cc2)CC1 | 0%
COc1ccc(Nc2ccnc3cc(-c4ccccn4)ccc23)cc1OC.Cl | 14%
Nc1nc(N)c2cc(N(Cc3ccccc3)Cc3ccccc3)ccc2n1 | 69%
O=C(Nc1ccc(N2CCN(Cc3ccccc3)CC2)cc1)c1cccs1.O=C(O)C(F)(F)F | 0%

From ChEMBL document CHEMBL1157539, “Thousands of chemical starting points for antimalarial lead identification” (Nature, 2010)
